Experimental data taken from PubChem BioAssay (EPA / NIEHS).
“And” between values parts separate entries of the source, which are not always exact repeats. Equal entries are not always repeated. Records with an inconclusive call do not appear. Some structures have more than one record in an assay (separate samples or runs), and their calls can disagree. The source made the active and inactive calls. Rule for the calls, unless noted: active = hit-call score of the fitted dose curve at least 0.9, where 1 is the maximum; inconclusive = response in the unintended direction; inactive = score below 0.9.

What was measured:
[1] = test system: frog Estrogen Receptor (ER2), gene 100174814; assay: ATG_frER2_XSP2: Attagene TRANS-FACTORIAL Multi-Species (XSP2) HepG2 Assay for frog Estrogen Receptor (ER2) (AID 2283828)
Procedure, shortened: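 Read-out: reporter transcript levels by RT-PCR with 6-FAM primer extension, HpaI digestion and capillary electrophoresis, scored as induction over DMSO control. Transfected HepG2 carrying Xenopus ER2–GAL4 chimera; compounds incubated 24 h.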

[2] = molecular target: Peroxisome proliferator-activated receptor gamma (Homo sapiens) (UniProt P37231); assay: ATG_hPPARg_XSP2: Attagene TRANS-FACTORIAL Multi-Species (XSP2) HepG2 Assay for human Peroxisome Proliferator-activated Receptor gamma (PPARg) (AID 2283829);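 note: actives raise reporter mRNA above DMSO so AC50 reflects PPARg activation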
Procedure, shortened: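 Reporter transcripts were measured by RT-PCR, fluorescent labeling, HpaI digestion and capillary electrophoresis, relative to DMSO, 24 h post-dosing. Transiently transfected HepG2 expressed NR-Gal4 chimeras regulating GAL4-UAS reporters; medium contained 3 nM 6-alpha-fluorotestosterone plus 1.5 nM norgestrel.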

[3] = molecular target: mouse Peroxisome Proliferator-activated Receptor gamma (PPARg), Pparg (gene 19016) (UniProt P37238); assay: ATG_mPPARg_XSP2: Attagene TRANS-FACTORIAL Multi-Species (XSP2) HepG2 Assay for mouse Peroxisome Proliferator-activated Receptor gamma (PPARg) (AID 2283830);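 note: hits are gains in reporter mRNA above DMSO so AC50 marks activation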
Procedure, shortened: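 Multiplexed TRANS reporter readout: after 24 h chemical exposure of transfected HepG2 cells (with 3 nM 6-alpha-fluorotestosterone, 1.5 nM norgestrel present), RNA reverse-transcribed, amplified, 6-FAM-labelled and resolved by capillary electrophoresis; mouse PPARg-Gal4 induction scored against DMSO.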

[4] = molecular target: Nuclear receptor subfamily 1 group I member 2 (Mus musculus) (UniProt O54915); assay: ATG_mPXR_XSP2: Attagene TRANS-FACTORIAL Multi-Species (XSP1) HepG2 Assay for mouse Pregnane X Receptor (PXR) (AID 2283831)
Procedure, shortened: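 Reporter transcripts measured after 24 h dosing by RT-PCR with 6-FAM labelling, HpaI digestion and capillary electrophoresis. Transiently transfected HepG2 with NR-Gal4 chimeras; increase over DMSO baseline scored.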

[5] = molecular target: zebrafish Thyroid Hormone Receptor alpha (TRa), thraa (gene 30670) (UniProt Q98867); assay: ATG_zfTRa_XSP2: Attagene TRANS-FACTORIAL Multi-Species (XSP1) HepG2 Assay for zebrafish Thyroid Hormone Receptor alpha (TRa) (AID 2283832);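 note: actives raise zebrafish TRa-Gal4 reporter transcript above DMSO baseline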
Procedure, shortened: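 Multiplexed TRANS reporter format in HepG2; the medium also contained 3 nM 6-alpha-fluorotestosterone and 1.5 nM norgestrel. Reporter mRNA after 24 h read by RT-PCR and capillary electrophoresis, scored as induction over DMSO.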

[6] = test system: zebrafish Peroxisome Proliferator-activated Receptor gamma (PPARg), gene 557037; assay: ATG_zfPPARg_XSP2: Attagene TRANS-FACTORIAL Multi-Species (XSP2) HepG2 Assay for zebrafish Peroxisome Proliferator-activated Receptor gamma (PPARg) (AID 2283833);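 note: reporter mRNA from a zebrafish PPARg GAL4 chimera measured by RT-PCR and capillary electrophoresis; actives increase reporter signal over DMSO so AC50 reflects activation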
Procedure, shortened: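 After 24 h chemical exposure, RNA from transiently transfected HepG2 (chimeric NR-Gal4 TRANS reporters) was reverse-transcribed, PCR-amplified, 6-FAM-labelled, HpaI-cut and sized by capillary electrophoresis. Induction was scored in the positive direction relative to DMSO.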

[7] = ATG_M_61_XSP2: Attagene TRANS-FACTORIAL Multi-Species (XSP2) HepG2 Assay for M61 Transcription Factor (Internal Marker) (AID 2283835; active = hit-call score of the fitted dose curve at least 0.9, where 1 is the maximum; inactive = score below 0.9;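 note: active means a rise in signal above the DMSO baseline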)
Procedure, shortened: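 Internal background marker, read as RT-PCR/capillary-electrophoresis reporter mRNA 24 h post-dose in transiently transfected HepG2 cells. Androgen receptor stimulated with 3 nM 6-alpha-fluorotestosterone plus 1.5 nM norgestrel; gain of signal versus DMSO analysed.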

[8] = molecular target: zebrafish Thyroid Hormone Receptor beta (TRb), thrb (gene 30607) (UniProt Q9PVE4); assay: ATG_zfTRb_XSP2: Attagene TRANS-FACTORIAL Multi-Species (XSP1) HepG2 Assay for zebrafish Thyroid Hormone Receptor beta (TRb) (AID 2283836)
Procedure, shortened: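 Multiplexed trans-activation in HepG2 cells, 24 h treatment, with reporter mRNA read by RT-PCR and capillary electrophoresis. Gain-of-signal against DMSO.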

[9] = CPHEA_Stoker_NIS_Cytotoxicity: Cytotoxicity Assessment for CPHEA's Radioactive Iodide Uptake (RAIU) Assay for Sodium/Iodide Symporter (NIS) Inhibition, Stoker and Laws Labs (AID 2283897);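 for AC50: active means loss of ATP signal versus DMSO meaning cytotoxicity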
Procedure, shortened: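 ATP luminescence (Cell Titer Glo) measured viability, with loss of signal normalized to DMSO controls. Cells: hNIS-HEK293T-EPA, seeded 40 hours prior. Dosing: 0.001–100uM, 2 hours, room temperature, uptake buffer pH 7.4.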

[10] = test system: turtle Thyroid Hormone Receptor, alpha (TRa), gene 101949057; assay: ATG_trTRa_XSP2: Attagene TRANS-FACTORIAL Multi-Species (XSP1) HepG2 Assay for turtle Thyroid Hormone Receptor, alpha (TRa) (AID 2283834);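 note: hits raise reporter mRNA over the DMSO baseline so AC50 marks activators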
Procedure, shortened: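 Turtle TRa-Gal4 chimera activity in transfected human HepG2 cells: reporter transcripts quantified by RT-PCR, 6-FAM labelling and capillary electrophoresis 24 h post-dosing; positive direction versus DMSO, medium containing 3 nM 6-alpha-fluorotestosterone and 1.5 nM norgestrel.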

[11] = ATG_XTT_Cytotoxicity_XSP2: Cytotoxicity Assessment in the Attagene TRANS-FACTORIAL Multi-Species (XSP2) HepG2 Assay (AID 2283837)
Procedure, shortened: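 XTT-based cell number read-out in human HepG2 liver cells carrying transfected reporter units, measured 24 h after chemical dosing. Activity is signal loss versus DMSO baseline.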

[12] = molecular target: frog Thyroid hormone Receptor alpha (TRa), thra-a (gene 397942) (UniProt P15204); assay: ATG_frTRa_XSP2: Attagene TRANS-FACTORIAL Multi-Species (XSP2) HepG2 Assay for frog Thyroid hormone Receptor alpha (TRa) (AID 2283839)
Procedure, shortened: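 Reporter transcripts were measured by RT-PCR with capillary electrophoresis after 24 h dosing of HepG2 carrying transiently transfected multi-reporter units, including a chimeric frog TRa-GAL4 construct. Activity was taken as increase over DMSO vehicle.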

[13] = molecular target: human Thyroid hormone Receptor alpha (TRa), THRA (gene 7067) (UniProt P10827); assay: ATG_hTRa_XSP2: Attagene TRANS-FACTORIAL Multi-Species (XSP2) HepG2 Assay for human Thyroid hormone Receptor alpha (TRa) (AID 2283838)
Procedure, shortened: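 Gain-of-signal in reporter mRNA, relative to DMSO, after 24 h dosing of transfected HepG2; quantitation by RT-PCR fragment analysis on capillary electrophoresis.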

[14] = molecular target: human Thyroid hormone Receptor beta (TRb), THRB (gene 7068) (UniProt P10828); assay: ATG_hTRb_XSP2: Attagene TRANS-FACTORIAL Multi-Species (XSP2) HepG2 Assay for human Thyroid hormone Receptor beta (TRb) (AID 2283840);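 note: actives raise reporter mRNA so potency reflects agonist-like gain of signal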
Procedure, shortened: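 Activity of exogenous human TRb–Gal4 fusion measured by reporter mRNA from RT-PCR and capillary electrophoresis, 24 h after dosing transfected HepG2. 6-alpha-fluorotestosterone (3 nM) and norgestrel (1.5 nM) present. Gain-of-signal fit relative to DMSO.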

Chain of human Thyroid hormone Receptor beta (TRb), THRB (gene 7068) (P10828 whole entry, looked up, the tested form may be a part): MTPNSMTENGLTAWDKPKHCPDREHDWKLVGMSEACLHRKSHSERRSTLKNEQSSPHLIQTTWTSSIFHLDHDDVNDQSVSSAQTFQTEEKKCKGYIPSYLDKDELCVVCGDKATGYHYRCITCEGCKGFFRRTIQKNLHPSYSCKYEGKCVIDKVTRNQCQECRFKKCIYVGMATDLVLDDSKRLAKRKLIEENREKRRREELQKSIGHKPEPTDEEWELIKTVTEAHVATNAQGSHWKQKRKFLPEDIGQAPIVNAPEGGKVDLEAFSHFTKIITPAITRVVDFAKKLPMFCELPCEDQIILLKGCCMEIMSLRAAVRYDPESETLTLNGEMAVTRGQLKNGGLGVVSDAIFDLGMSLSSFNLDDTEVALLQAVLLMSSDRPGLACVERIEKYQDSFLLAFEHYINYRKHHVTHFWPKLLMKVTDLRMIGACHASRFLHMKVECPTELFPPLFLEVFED
Chain of Peroxisome proliferator-activated receptor gamma (Homo sapiens) (P37231 whole entry, looked up, the tested form may be a part): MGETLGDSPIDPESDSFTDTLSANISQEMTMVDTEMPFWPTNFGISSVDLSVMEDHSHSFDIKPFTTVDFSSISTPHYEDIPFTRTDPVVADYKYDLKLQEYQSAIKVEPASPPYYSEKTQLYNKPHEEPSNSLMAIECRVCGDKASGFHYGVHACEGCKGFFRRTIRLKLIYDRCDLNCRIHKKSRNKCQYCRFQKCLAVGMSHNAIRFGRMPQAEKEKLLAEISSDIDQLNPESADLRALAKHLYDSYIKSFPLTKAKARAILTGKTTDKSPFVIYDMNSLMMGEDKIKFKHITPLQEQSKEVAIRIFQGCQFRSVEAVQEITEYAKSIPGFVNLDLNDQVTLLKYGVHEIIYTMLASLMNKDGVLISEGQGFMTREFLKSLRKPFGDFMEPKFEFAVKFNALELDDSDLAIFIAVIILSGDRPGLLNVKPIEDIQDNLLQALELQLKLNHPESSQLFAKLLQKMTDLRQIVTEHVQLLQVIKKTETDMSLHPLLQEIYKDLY
Chain of Nuclear receptor subfamily 1 group I member 2 (Mus musculus) (O54915 whole entry, looked up, the tested form may be a part): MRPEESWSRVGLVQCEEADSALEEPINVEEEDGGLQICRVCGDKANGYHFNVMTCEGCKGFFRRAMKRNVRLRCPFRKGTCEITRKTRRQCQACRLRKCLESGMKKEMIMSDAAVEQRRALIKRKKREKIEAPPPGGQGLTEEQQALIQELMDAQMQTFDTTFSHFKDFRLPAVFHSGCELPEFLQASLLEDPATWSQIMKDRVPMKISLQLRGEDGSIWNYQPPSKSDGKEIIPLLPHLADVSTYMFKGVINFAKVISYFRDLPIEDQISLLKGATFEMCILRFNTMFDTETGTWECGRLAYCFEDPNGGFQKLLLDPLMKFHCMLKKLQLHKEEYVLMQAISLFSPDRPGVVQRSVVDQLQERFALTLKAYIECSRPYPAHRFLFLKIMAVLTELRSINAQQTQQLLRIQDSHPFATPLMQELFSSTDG
Chain of mouse Peroxisome Proliferator-activated Receptor gamma (PPARg), Pparg (gene 19016) (P37238 whole entry, looked up, the tested form may be a part): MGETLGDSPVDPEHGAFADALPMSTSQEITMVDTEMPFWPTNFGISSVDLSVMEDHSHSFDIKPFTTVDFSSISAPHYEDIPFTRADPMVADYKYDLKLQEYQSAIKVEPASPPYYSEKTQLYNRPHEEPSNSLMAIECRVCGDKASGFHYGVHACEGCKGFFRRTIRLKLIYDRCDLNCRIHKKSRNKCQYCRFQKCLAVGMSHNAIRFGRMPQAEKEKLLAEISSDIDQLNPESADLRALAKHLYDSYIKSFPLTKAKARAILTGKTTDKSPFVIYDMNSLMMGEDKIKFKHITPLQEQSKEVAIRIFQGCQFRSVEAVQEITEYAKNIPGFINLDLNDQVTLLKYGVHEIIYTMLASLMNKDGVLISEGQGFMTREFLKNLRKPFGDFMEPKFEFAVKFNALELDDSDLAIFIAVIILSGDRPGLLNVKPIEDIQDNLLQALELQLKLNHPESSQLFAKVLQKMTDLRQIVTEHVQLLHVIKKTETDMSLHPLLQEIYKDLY
Chain of zebrafish Thyroid Hormone Receptor alpha (TRa), thraa (gene 30670) (Q98867 whole entry, looked up, the tested form may be a part): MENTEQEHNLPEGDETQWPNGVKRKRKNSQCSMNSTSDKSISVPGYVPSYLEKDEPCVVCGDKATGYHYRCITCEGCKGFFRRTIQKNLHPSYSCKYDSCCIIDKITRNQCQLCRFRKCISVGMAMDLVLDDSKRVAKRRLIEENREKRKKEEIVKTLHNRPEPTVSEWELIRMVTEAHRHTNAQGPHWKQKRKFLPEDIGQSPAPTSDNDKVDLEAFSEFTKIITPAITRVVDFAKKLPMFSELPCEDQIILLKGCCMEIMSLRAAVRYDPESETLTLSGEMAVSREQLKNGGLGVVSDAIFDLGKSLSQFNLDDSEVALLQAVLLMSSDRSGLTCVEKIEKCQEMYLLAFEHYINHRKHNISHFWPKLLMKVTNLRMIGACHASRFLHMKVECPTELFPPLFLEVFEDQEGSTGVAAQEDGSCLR
Chain of zebrafish Thyroid Hormone Receptor beta (TRb), thrb (gene 30607) (Q9PVE4 whole entry, looked up): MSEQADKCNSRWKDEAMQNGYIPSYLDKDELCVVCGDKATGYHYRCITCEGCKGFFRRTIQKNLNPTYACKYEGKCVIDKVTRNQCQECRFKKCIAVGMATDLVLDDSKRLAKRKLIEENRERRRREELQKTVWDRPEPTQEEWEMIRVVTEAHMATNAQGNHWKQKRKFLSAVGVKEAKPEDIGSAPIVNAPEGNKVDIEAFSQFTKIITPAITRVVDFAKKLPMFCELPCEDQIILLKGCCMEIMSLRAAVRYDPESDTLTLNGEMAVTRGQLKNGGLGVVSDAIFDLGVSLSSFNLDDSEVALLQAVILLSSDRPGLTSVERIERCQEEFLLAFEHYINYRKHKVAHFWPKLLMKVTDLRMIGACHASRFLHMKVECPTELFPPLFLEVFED
Chain of frog Thyroid hormone Receptor alpha (TRa), thra-a (gene 397942) (P15204 whole entry, looked up, the tested form may be a part): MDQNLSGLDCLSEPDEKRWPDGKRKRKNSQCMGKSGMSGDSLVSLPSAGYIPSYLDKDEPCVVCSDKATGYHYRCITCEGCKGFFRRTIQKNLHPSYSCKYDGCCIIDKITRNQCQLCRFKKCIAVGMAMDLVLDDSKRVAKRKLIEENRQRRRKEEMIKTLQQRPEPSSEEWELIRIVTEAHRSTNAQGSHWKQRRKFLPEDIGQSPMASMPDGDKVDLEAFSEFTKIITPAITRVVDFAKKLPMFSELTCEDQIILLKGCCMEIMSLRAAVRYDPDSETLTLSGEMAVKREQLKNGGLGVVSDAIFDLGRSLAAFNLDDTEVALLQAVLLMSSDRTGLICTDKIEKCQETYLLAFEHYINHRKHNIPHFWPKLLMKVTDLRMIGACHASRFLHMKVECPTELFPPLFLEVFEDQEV
Chain of human Thyroid hormone Receptor alpha (TRa), THRA (gene 7067) (P10827 whole entry, looked up, the tested form may be a part): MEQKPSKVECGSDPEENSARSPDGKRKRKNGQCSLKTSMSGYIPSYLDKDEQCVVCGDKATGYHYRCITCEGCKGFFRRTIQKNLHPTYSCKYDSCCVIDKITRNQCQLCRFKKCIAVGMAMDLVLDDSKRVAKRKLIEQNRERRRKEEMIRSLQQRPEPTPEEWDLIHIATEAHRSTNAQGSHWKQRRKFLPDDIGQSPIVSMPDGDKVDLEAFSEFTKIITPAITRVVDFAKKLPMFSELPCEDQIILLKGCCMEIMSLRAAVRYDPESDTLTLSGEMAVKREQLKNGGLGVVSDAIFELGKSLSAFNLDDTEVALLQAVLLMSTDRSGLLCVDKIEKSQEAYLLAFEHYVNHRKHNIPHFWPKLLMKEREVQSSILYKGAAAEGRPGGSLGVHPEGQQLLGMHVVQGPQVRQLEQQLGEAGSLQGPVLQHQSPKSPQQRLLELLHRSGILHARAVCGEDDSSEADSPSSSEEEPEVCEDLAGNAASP

CCCOCC(=Nc1ccc(Cl)cc1C(F)(F)F)n1ccnc1
outcome [1]: inactive | AC50 [2]: 0.909 µM (active) | AC50 [3]: 1.28 µM (active) | AC50 [4]: 9.9 µM (active) | outcome [5]: inactive | outcome [6]: inactive | outcome [7]: inactive | outcome [8]: inactive | AC50 [9]: 38.1 µM (active)

CCOP(=O)(NC(C)C)Oc1ccc(SC)c(C)c1 (stereo not drawn)
AC50 [1]: 100 µM (active) and 69 µM (active) | AC50 [2]: 43.6 µM (active) and 36.6 µM (active) | AC50 [3]: 31.6 µM (active) and 38.4 µM (active) | AC50 [4]: 4.34 µM (active) and 4.75 µM (active) | outcome [5]: inactive | AC50 [6]: 100 µM (active) | outcome [6]: inactive | outcome [10]: inactive | outcome [7]: inactive | outcome [8]: inactive | outcome [11]: inactive | outcome [12]: inactive

CC[C@H](C)[C@H]1O[C@]2(C=C[C@@H]1C)C[C@@H]1C[C@@H](C/C=C(\C)[C@@H](O[C@H]3C[C@H](OC)[C@@H](O[C@H]4C[C@H](OC)[C@@H](NC)[C@H](C)O4)[C@H](C)O3)[C@@H](C)/C=C/C=C3\CO[C@@H]4[C@H](O)C(C)=C[C@@H](C(=O)O1)[C@]34O)O2
AC50 [9]: 23 µM (active)

CCOP(=S)(OCC)Oc1ccc([N+](=O)[O-])cc1
outcome [9]: inactive

C#CCC1=C(C)C(OC(=O)C2C(C=C(C)C)C2(C)C)CC1=O (stereo not drawn)
outcome [1]: inactive | AC50 [2]: 22.6 µM (active) | AC50 [3]: 30.2 µM (active) | AC50 [4]: 0.712 µM (active) | outcome [5]: inactive | outcome [6]: inactive | outcome [10]: inactive | outcome [7]: inactive | outcome [8]: inactive | outcome [13]: inactive | outcome [12]: inactive | outcome [14]: inactive | outcome [9]: inactive

O=[N+]([O-])c1cc(C(F)(F)F)c(Cl)c([N+](=O)[O-])c1Nc1ncc(C(F)(F)F)cc1Cl
AC50 [9]: 19.6 µM (active)

CSC1=N[C@@](C)(c2ccccc2)C(=O)N1Nc1ccccc1
outcome [9]: inactive

CCC(=O)Nc1ccc(Cl)c(Cl)c1
outcome [1]: inactive | AC50 [2]: 27.2 µM (active) | AC50 [3]: 39.7 µM (active) | outcome [3]: inactive | AC50 [4]: 27.6 µM (active) and 24.3 µM (active) | outcome [5]: inactive | outcome [6]: inactive | outcome [10]: inactive | outcome [7]: inactive | outcome [8]: inactive | outcome [11]: inactive | AC50 [13]: 165 µM (active) | outcome [13]: inactive | outcome [12]: inactive | outcome [14]: inactive | outcome [9]: inactive

CCOP(=S)(OCC)SCCSCC
outcome [9]: inactive

CCCCOC(=O)[C@@H](C)Oc1ccc(Oc2ccc(C#N)cc2F)cc1
outcome [9]: inactive

CCCSP(=O)(OCC)Oc1ccc(Br)cc1Cl (stereo not drawn)
outcome [9]: inactive

CC(COc1ccc(Oc2ccccc2)cc1)Oc1ccccn1 (stereo not drawn)
outcome [9]: inactive
